# Experimental data as given in PubChem BioAssay.
# Unmarked numbers belong to inactive results. This is one part of the list. Calls of active or inactive are those of the source.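 The calls were made as follows, unless noted: active = mean inhibition above 46.68%, the untreated control wells mean plus 3 SD; inactive = the rest.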
# Experiments:
# [1] = molecular target: Nuclear receptor coactivator 3 (Homo sapiens) (UniProt Q9Y6Q9); test: SRC3 coactivator transcriptional activity inhibitors, confirmation, cell-based, luminescence, quadruplicate (AID 588792;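 active = mean inhibition over 43.08%, the solvent-only control mean plus 3 SD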;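 also: 0% = DMSO treated cells and 100% = gossypol at 36 µM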); conditions: HEK293 GAL4-SRC3 luciferase reporter, at 3.6 µM, active compounds read high
# [2] = test system: transactivating tegument protein VP16 (Human herpesvirus 1), Gal4-VP16 luciferase reporter; test: VP16 transactivation inhibitors, counter-screen for SRC3 inhibitor project, cell-based, luminescence, high throughput (AID 588794; in the data active = inhibition above about 30%); conditions: mammalian cells, VP16-driven luciferase reporter luminescence; at 3.6 µM; active compounds read high
# [3] = test system: transactivating tegument protein VP16 (Human herpesvirus 1); test: VP16 transactivation reporter inhibitors, counter-screen for SRC2 inhibitor project, cell-based, luminescence, single concentration (AID 652007; in the data active = inhibition above about 36%); conditions: cell-based VP16 transactivation luciferase reporter, at 8.9 µM, active compounds read high
# [4] = molecular target: Nuclear receptor coactivator 2 (Homo sapiens) (UniProt Q15596); test: SRC2 coactivator transcriptional activity inhibitors, confirmation, cell-based, luminescence, HEK293, triplicate (AID 652008;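 active = mean inhibition above 46.5%, the solvent-only control mean plus 3 SD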;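 also: 0% = DMSO-treated cells and 100% = Gossypol at 36 µM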); conditions: HEK293 GAL4-SRC2 luciferase reporter, at 8.9 µM, active compounds read high
# [5] = molecular target: Nuclear receptor coactivator 1 (Homo sapiens) (UniProt Q15788); test: SRC1 coactivator transcriptional activity inhibitors, confirmation, cell-based, luminescence, quadruplicate (AID 588820); conditions: HEK293 GAL4-SRC1 luciferase reporter, at 3.6 µM, active compounds read high;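 also: 0% = DMSO wells and 100% = gossypol 36 µM treated wells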
# [6] = VP16 transactivation inhibitors, counter-screen for SRC1 inhibitor project, cell-based, luminescence, high throughput (AID 588824; in the data active = inhibition above about 25%); conditions: cell-based VP16 transactivation luciferase luminescence; at 3.6 µM; active compounds read high
# [7] = molecular target: Receptor-interacting serine/threonine-protein kinase 2 (Homo sapiens) (UniProt O43353); test: NOD2-RIPK2 binding disruptors, retest, confirmation, fluorescence, CHO cells, BLA complementation, triplicate (AID 624370;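 active = mean inhibition across replicates above a set limit taken from the earlier primary screen, cut at about 21% in these data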;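 also: 0% = DMSO-only wells and the high end = clavulanate BLA-blocked wells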); conditions: CCF4 FRET, at 4.98 µM, active compounds read high
# [8] = beta-lactamase reporter inhibitors in CHO cells, confirmation, artefact control for NOD2-RIPK2 interaction inhibitor project, cell-based, CHO-K1 CMV-bla, CCF4 FRET, fluorescence (AID 624371;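 active = mean inhibition above the low-control mean inhibition plus three low-control SD, cut at about 11% in these data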;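 also: 0% = DMSO only wells and 100% = clavulanate high control wells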); conditions: CCF4 FRET ratio, counterscreen, at 4.98 µM, active compounds read high
# [9] = molecular target: Photoreceptor-specific nuclear receptor (Homo sapiens) (UniProt Q9Y5X4); test: NR2E3 agonist confirmation in cells, cell-based, luminescence, CHO-S two-hybrid (AID 624378;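 active = average inhibition above a cutoff equal to the mean inhibition of all tested compounds plus one SD, cut at about 70% in these data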;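 also: 0% = DMSO in NR2E3 cells and 100% = DMSO in cells lacking NR2E3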); conditions: CHO-S mammalian two-hybrid NR2E3-NCOR, luciferase luminescence; at 3.98 µM; active compounds read high
# [10] = GAL4-VP16 reporter modulators, confirmation, counter-screen for NR2E3 agonist project, cell-based, luminescence, CHO-S, high throughput (AID 624379;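 active = mean inhibition above a cutoff equal to the average over all tested compounds plus one standard deviation, cut at about 70% in these data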;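 also: 0% = DMSO with VP16-transfected cells and 100% = DMSO with cells lacking VP16; higher means less reporter light so more repression of VP16 activity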); conditions: CHO-S GAL4-VP16 luciferase reporter, at 3.98 µM, active compounds read high
# [11] = StAR promoter reporter inhibitors, counter-screen for LRH-1 inverse agonist project, cell-based, luminescence, high throughput (AID 651611; in the data active = inhibition above about 28%); conditions: StAR promoter luciferase reporter counterscreen, at 3.6 µM, active compounds read high
# [12] = molecular target: Nuclear receptor subfamily 5 group A member 2 (Homo sapiens) (UniProt O00482); test: LRH-1 (NR5A2) inverse agonists, retest, confirmation, cell-based, luminescence (AID 651613; in the data active = inhibition above about 42%;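 also: HEK293T cells co-transfected with LRH-1 and StAR promoter luciferase reporter; 0% = vehicle wells and 100% = parental cells lacking receptor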); conditions: cell-based LRH-1 luciferase reporter, inverse agonism; at 3.6 µM; active compounds read high
# [13] = molecular target: Steroidogenic factor 1 (Homo sapiens) (UniProt Q13285); test: SF1 (NR5A1) inverse agonists, counter-screen for LRH-1 inverse agonist project, cell-based, luminescence, high throughput (AID 651614; in the data active = inhibition above about 44%;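 also: cells cotransfected with StAR promoter reporter and SF1 expression vector; 0% = vehicle on cells with receptor and 100% = vehicle on cells lacking receptor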); conditions: cell-based SF1 luciferase reporter, at 3.6 µM, active compounds read high
# [14] = VP16 transactivation reporter inhibitors, counter-screen for LRH-1 inverse agonist project, cell-based, luminescence, high throughput (AID 651615; in the data active = inhibition above about 33%); conditions: Gal4-VP16 luciferase reporter cells, at 3.6 µM, active compounds read high
# Chain of Nuclear receptor coactivator 3 (Homo sapiens) (Q9Y6Q9 whole entry, looked up, the tested form may be a part): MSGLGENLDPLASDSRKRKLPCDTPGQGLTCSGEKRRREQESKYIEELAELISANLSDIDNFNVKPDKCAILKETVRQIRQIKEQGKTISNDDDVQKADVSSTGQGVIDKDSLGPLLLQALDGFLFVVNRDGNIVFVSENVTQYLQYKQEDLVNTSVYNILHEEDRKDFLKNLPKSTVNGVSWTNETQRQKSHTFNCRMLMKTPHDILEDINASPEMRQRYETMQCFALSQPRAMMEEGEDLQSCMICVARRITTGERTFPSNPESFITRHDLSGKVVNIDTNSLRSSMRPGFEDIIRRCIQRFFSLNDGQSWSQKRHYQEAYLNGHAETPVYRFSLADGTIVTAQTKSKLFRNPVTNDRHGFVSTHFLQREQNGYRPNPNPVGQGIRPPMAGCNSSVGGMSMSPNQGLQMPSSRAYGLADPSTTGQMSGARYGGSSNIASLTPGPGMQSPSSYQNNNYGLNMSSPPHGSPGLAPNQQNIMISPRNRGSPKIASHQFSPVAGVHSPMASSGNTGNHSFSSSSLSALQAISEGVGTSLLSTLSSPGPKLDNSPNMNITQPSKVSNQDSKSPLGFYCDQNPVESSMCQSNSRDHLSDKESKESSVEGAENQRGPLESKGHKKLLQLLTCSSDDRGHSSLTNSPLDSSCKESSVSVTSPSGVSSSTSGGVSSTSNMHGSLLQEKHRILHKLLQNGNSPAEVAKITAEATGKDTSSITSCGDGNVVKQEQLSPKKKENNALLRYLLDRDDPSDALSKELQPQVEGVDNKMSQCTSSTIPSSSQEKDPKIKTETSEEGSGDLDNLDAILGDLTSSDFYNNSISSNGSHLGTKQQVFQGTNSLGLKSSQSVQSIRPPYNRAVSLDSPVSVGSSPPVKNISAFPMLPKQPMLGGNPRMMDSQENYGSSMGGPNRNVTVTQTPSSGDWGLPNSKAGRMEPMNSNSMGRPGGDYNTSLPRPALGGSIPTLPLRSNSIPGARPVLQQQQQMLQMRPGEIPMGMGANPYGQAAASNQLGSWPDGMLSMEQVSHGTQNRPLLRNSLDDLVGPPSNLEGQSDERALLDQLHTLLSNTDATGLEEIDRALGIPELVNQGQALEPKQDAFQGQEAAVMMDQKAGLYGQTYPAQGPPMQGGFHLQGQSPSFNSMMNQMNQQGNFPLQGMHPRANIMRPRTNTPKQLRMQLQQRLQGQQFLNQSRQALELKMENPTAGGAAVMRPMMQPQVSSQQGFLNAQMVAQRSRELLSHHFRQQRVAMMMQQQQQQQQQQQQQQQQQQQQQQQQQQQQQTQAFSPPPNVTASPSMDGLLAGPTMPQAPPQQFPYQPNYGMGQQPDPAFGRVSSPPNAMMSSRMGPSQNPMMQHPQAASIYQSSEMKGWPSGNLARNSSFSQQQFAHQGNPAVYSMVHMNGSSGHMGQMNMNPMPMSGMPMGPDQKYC
# Chain of Steroidogenic factor 1 (Homo sapiens) (Q13285 whole entry, looked up, the tested form may be a part): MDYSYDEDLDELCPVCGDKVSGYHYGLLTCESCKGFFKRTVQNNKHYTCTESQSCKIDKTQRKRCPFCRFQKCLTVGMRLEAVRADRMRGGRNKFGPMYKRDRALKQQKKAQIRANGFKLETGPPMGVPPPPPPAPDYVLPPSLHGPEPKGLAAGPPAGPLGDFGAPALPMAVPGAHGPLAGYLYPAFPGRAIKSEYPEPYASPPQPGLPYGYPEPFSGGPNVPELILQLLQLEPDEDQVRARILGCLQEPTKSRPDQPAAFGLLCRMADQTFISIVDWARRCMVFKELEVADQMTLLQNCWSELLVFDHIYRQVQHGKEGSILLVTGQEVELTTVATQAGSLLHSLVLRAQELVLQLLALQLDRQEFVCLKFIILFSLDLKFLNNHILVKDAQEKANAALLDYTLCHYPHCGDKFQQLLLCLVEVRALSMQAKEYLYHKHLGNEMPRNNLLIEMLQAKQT
# Chain of Nuclear receptor coactivator 1 (Homo sapiens) (Q15788 whole entry, looked up, the tested form may be a part): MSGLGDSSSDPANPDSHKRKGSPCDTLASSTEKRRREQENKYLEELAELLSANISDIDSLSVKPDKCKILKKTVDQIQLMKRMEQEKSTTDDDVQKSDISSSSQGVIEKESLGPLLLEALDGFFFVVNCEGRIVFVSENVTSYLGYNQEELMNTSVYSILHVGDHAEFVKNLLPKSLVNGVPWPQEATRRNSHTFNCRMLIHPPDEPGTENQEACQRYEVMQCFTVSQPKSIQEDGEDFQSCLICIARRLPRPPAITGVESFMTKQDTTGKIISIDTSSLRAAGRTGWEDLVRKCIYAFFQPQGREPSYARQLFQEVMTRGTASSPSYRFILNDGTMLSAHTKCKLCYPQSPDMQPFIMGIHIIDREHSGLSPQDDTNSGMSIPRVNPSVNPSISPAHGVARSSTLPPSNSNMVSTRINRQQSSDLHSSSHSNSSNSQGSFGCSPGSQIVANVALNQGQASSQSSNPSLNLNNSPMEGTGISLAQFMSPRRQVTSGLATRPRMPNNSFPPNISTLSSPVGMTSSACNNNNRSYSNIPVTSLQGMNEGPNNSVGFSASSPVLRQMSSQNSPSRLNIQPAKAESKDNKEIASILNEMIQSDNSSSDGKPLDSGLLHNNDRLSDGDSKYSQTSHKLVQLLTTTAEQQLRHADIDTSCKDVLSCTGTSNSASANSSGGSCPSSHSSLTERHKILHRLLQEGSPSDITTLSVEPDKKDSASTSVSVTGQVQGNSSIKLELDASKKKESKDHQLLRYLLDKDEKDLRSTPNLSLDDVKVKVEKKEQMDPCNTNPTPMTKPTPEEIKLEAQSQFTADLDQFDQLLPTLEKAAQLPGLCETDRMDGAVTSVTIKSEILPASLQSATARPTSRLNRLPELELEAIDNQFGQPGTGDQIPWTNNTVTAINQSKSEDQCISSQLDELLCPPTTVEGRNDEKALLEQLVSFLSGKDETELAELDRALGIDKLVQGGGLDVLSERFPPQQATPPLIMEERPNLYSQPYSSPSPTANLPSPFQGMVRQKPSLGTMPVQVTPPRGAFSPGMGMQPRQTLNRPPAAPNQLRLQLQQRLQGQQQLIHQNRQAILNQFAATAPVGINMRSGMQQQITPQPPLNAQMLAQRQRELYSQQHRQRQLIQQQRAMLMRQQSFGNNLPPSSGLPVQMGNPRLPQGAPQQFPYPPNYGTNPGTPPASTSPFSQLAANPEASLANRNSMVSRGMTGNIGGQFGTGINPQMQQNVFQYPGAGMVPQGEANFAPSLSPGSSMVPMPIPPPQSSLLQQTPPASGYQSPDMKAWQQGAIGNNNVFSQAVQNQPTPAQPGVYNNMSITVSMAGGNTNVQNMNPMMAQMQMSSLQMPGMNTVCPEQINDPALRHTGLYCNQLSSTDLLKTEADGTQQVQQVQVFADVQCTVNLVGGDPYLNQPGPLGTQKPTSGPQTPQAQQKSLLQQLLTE
# Chain of Nuclear receptor subfamily 5 group A member 2 (Homo sapiens) (O00482 whole entry, looked up): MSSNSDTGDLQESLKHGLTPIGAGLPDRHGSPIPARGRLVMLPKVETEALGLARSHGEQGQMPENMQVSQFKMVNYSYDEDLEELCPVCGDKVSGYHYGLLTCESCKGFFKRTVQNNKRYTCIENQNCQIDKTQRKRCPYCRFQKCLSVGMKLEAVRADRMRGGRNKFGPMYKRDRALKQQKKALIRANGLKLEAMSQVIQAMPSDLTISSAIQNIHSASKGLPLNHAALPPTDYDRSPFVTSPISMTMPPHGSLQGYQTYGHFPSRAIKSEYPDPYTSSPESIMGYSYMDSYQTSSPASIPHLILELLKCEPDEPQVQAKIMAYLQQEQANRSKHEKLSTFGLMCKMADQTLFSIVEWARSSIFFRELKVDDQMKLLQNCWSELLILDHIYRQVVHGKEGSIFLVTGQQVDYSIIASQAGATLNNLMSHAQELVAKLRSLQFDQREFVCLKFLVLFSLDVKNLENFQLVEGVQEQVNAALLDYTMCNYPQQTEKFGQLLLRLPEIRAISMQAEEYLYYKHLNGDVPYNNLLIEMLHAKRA
# Chain of Photoreceptor-specific nuclear receptor (Homo sapiens) (Q9Y5X4 whole entry, looked up, the tested form may be a part): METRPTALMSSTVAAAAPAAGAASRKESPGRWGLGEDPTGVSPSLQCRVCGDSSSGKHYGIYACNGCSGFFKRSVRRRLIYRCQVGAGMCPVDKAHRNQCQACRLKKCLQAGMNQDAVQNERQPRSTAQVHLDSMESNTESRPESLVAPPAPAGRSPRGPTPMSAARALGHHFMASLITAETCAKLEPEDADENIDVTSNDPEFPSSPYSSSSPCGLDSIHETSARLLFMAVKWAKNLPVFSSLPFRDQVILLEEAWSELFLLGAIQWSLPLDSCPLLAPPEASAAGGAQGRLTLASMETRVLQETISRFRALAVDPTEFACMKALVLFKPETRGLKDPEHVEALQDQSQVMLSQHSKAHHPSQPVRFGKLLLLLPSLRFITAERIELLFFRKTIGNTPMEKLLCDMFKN
# Chain of Receptor-interacting serine/threonine-protein kinase 2 (Homo sapiens) (O43353 whole entry, looked up): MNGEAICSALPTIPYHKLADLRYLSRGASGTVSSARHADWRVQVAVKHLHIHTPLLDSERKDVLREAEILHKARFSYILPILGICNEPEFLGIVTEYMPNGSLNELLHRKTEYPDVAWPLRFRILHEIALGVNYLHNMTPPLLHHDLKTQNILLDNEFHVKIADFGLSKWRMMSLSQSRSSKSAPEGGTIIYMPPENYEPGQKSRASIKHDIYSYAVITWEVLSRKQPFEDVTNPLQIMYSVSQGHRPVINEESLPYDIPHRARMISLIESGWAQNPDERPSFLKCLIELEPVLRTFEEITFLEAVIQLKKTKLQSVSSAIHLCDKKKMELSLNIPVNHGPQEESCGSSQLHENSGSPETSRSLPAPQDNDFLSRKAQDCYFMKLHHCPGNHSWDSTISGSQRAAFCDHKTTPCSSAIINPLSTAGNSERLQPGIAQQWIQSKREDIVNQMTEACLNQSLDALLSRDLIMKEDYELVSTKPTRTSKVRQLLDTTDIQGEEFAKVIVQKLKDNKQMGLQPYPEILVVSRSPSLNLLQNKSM
structure (smiles),measurement,setting,value
CN1C2CCC1/C(=C/c1ccccn1)C(=O)/C2=C\c1ccccn1,inhibition,[1],-0.02%
same,inhibition,[2],80.8% (active)
same,inhibition,[3],75% (active)
same,inhibition,[4],70.9% (active)
CCN(CC)C(=O)c1ccc(NC(=O)c2cccc(S(=O)(=O)N3CCN(Cc4ccccc4)CC3)c2)cc1,inhibition,[5],-1.69%
same,inhibition,[6],20.8%
CC(=O)OC1C2(CC3N4C(=O)C5(CO)SSC4(CC31O)C(=O)N5C)OC(C)C(C)(C)C2=O (centres undefined),inhibition,[1],95.9% (active)
same,inhibition,[2],94.1% (active)
same,inhibition,[7],41.9% (active)
same,inhibition,[8],0.4%
same,inhibition,[9],98.8% (active)
same,inhibition,[10],99.1% (active)
same,inhibition,[11],96.3% (active)
same,inhibition,[12],110% (active)
same,inhibition,[13],98.4% (active)
same,inhibition,[14],97.4% (active)
C[C@H]1CCC/C=C/[C@@H]2C[C@H](O)C[C@H]2[C@@H](O)/C=C/C(=O)O1,inhibition,[1],64.3% (active)
same,inhibition,[2],77.3% (active)
same,inhibition,[11],81.5% (active)
same,inhibition,[12],85.4% (active)
same,inhibition,[13],80% (active)
same,inhibition,[14],74.8% (active)
CC(=CCOc1ccc2ccc(=O)oc2c1)C1=CC(=O)C(C)(C)O1,inhibition,[5],17.3%
same,inhibition,[6],35.2% (active)
COC(=O)C1=C(c2ccc(-c3ccccc3)c(F)c2)C[C@@H]2CC[C@H]1N2C(=O)N1CCOCC1,inhibition,[5],2.48%
same,inhibition,[6],25.3%
C1=NCCc2c1[nH]c1ccccc21,inhibition,[1],27.8%
same,inhibition,[2],-13.4%
same,inhibition,[11],14.4%
same,inhibition,[12],50.2% (active)
same,inhibition,[13],44.8% (active)
same,inhibition,[14],-11.6%
CCCCC(CC)COCCCN=Cc1c(O)[nH]c(=S)[nH]c1=O (centres undefined),inhibition,[5],29.9%
same,inhibition,[6],17.5%
